Holding throughout (test): NCI-60 one-dose screen, 48 h (100 = growth as untreated, 0 = no growth, -100 = all killed)
Common to all, as to conditions: 10 µM unless noted

Assay [1] concerns SK-MEL-2 melanoma.
The subject of assay [2] is EKVX NSCLC.
Assay [3] concerns SN12C renal.
Assay [4] relates to UO-31 renal.
Assay [5] deals with TK-10 renal.
In assay [6] the test system is ACHN renal.
Assay [7] has as its system CAKI-1 renal.
Assay [8] concerns A498 renal.
Assay [9] concerns CCRF-CEM leukemia.
Assay [10] deals with MOLT-4 leukemia.
The subject of assay [11] is SR leukemia.
Assay [12] concerns RPMI-8226 leukemia.
In assay [13] the test system is OVCAR-8 ovarian.
Assay [14] has as its system OVCAR-5 ovarian.
Assay [15] deals with OVCAR-4 ovarian.
Assay [16] concerns SK-OV-3 ovarian.
Assay [17] has as its system IGROV1 ovarian.
For assay [18], the system named is OVCAR-3 ovarian.
In assay [19] the test system is HS 578T breast.
Assay [20] has as its system NCI/ADR-RES ovarian.

About 83,000 compounds went through this panel and 20% of them were active in at least one assay; those are over-represented in the sample as a whole.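 Method: cells in 96-well plates; compound added at one concentration; 48 h incubation; percent growth measured; values under 10 scored active.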 A number with no mark means an inactive call. Activity calls are given as the source filed them.

Take `Cc1cc(N2CCOCC2)nc(N(CCCNc2ccnc3cc(Cl)ccc23)Cc2ccc3c(c2)OCO3)n1`: the growth in [1] is -18.5% (active); in [2], 3.49% (active); in assay [3] it was 21%; in assay [4] it was -32.3% (active); in [5], -66% (active); in [6], -86.2% (active). In addition, the growth in [7] is 35.2%; in assay [8], -31.5% (active); in [9], -5.56% (active); in assay [10] it was -36.2% (active); in [11] it was -29.2% (active); in [12], -2.52% (active). For the same compound, the growth is -52.4% (active) in [13]; 22.7% in [14]; -37.9% (active) in assay [15]; 18.9% in assay [16]; 4.36% (active) in assay [17]; -88.6% (active) in assay [18]. In addition, the growth in assay [19] was 9.54% (active); in assay [20], -36.1% (active).
With `CCOc1ccc(N2C(=O)CCSC2=S)cc1`, the growth was 102% in [1]; 95.5% in [2]; 101% in [3]; 85.5% in assay [4]; 96.3% in assay [5]; 101% in assay [6]. The growth in assay [7] was 96.4%; in [8], 102%; in [9], 108%; in [10], 104%; in assay [11], 116%; in [12], 104%. Further, the growth in assay [13] is 104%; in [14], 107%; in assay [15], 109%; in assay [16], 101%; in [17], 99.1%; in assay [18] it was 114%. The growth in [19] and in [20] was 105% each time.
As for `CS(=O)(=O)Nc1cc(-c2ccc3ncnc(Nc4cccc(Cl)c4)c3c2)cnc1Cl`, the growth in assay [1] is -40.6% (active); in assay [2] it was -23.9% (active); in [3] it was 16.2%; in [4], -2.12% (active); in [5], -20.4% (active); in assay [6] it was 11.8%. The growth was 2.5% (active) in assay [7]; -58.1% (active) in [8]; 14.7% in assay [9]; -16% (active) in [10]; 0.413% (active) in assay [11]; -44.8% (active) in assay [12]. Further, the growth in assay [13] is 16.4%; in assay [14] it was 7.66% (active); in assay [15] it was 13.7%; in [16], -28.4% (active); in assay [17], -25.7% (active); in assay [18], -10.7% (active). Besides, the results for the growth in assay [19] and in [20] were -13.6% (active) and 19.2%, respectively.
`CCN1CCN(CCOc2ccc(CNc3ccc4nc(CCC5CCCCC5)[nH]c4c3)cc2)CC1`: the growth was -3.49% (active) in assay [1]; 71.3% in [2]; 67.8% in assay [3]; -24.9% (active) in [4]; 81.2% in assay [5]; 40.9% in [6]. Moreover, the growth in [7] is 0.23% (active); in assay [8] it was 43.9%; in assay [9], 8.27% (active); in assay [10] it was 20%; in assay [11] it was 31.5%; in assay [12] it was -5.5% (active). Also, the growth is 38.2% in assay [13]; 58.7% in assay [14]; 48.2% in [15]; 87.1% in [16]; 40.9% in [17]; 27.8% in assay [18]. For the same compound, the growth is 65% in assay [19] and 73.5% in assay [20].
Consider `O=C1CCc2c(sc3[nH]c(=S)n(-c4cc(C(F)(F)F)cc(C(F)(F)F)c4)c(=O)c23)C1`, for which the growth in [1] was -31.3% (active); in assay [2], -8.72% (active); in [3], 8.54% (active); in [4], -57.5% (active); in [5] it was 2.81% (active); in assay [6], 3.08% (active). In addition, the growth in [7] is 0.877% (active); in assay [8], -18.2% (active); in [9], 1.71% (active); in assay [10] it was 11%; in assay [11], 13.4%; in [12], -23.7% (active). The growth in [13] was 1.35% (active); in [14], -24.4% (active); in assay [15] it was 4.84% (active); in assay [16], -18.7% (active); in assay [17] it was -10.5% (active); in assay [18] it was -13.3% (active). Moreover, the growth in [19] is -6.29% (active); in assay [20], -13.4% (active).
With `Cc1nc2ccccc2c(/C=C/c2ccc(Cl)cc2)c1C(=O)/C=C/c1ccccc1`, the growth in [1] is -14.1% (active); in assay [2], 31.5%; in assay [3], 20.6%; in assay [4], -38% (active); in assay [5], 17.7%; in assay [6], 5.92% (active). Also, the growth is 4.04% (active) in assay [7]; 44% in assay [8]; 6.45% (active) in assay [9]; 5.35% (active) in [10]; 11.5% in assay [11]; -11.8% (active) in assay [12]. In addition, the growth in assay [13] is -2.61% (active); in [14], -21.8% (active); in [15], 33.1%; in assay [16], 57.4%; in [17], 0.031% (active); in assay [18], -35.1% (active). The growth in [19] is 25%; in [20] it was 0.775% (active).
For the compound `COc1ccc(C2=NN3C(C2)c2cc(Br)ccc2OC3c2ccncc2)cc1` (stereo not given), the growth in assay [1] is 97.5%; in assay [2], 83.6%; in assay [3] it was 83.3%; in assay [4] it was 44.6%; in assay [5] it was 98.6%; in assay [6] it was 80.7%. The growth in [7] is 45.2%; in [8], 95.6%; in assay [9], 70%; in assay [10], 68.5%; in assay [11], 64.2%; in [12], 77.8%. Moreover, the growth is 82.6% in [13]; 88.4% in assay [14]; 78.9% in assay [15]; 70.6% in assay [16]; 48.9% in assay [17]; 80.1% in assay [18]. The growth was 89.4% in assay [19] and 82% in [20].
`CN(CCNc1ccc(C(=N)N)cc1)c1ccc(C(=N)N)cc1`: the growth was 90.4% in assay [1]; 84.1% in assay [2]; 39.3% in assay [3]; 88.3% in [4]; 94.1% in assay [5]; 78.4% in [6]. Moreover, the growth in [7] was 62%; in assay [8] it was 57.7%; in [9], 7.18% (active); in [10] it was 87.6%; in assay [11], 66.7%; in assay [12], 72.2%. Also, the growth in assay [13] was 80.8%; in assay [14] it was 92%; in [15] it was 96.2%; in [16] it was 119%; in [17], 36.7%; in assay [18], 91.4%. Further, the results for the growth in [19] and in assay [20] were 101% and 97.1%, respectively.
